{
  "source": "PubChem BioAssay (NCI)",
  "note": "This is part of a sample that, as a whole, favours compounds with a hit. Of some 83,000 tested, about 20% had one in any assay.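 In brief: 96-well plates, 48 h treatment, single concentration, percent growth endpoint.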 Unmarked numbers belong to inactive results. Calls of active or inactive are those of the source. The calls were made as follows: active = growth percent below 10; inactive = the rest.",
  "data": [
    {"test_system": "NCI-H226 lung", "assay": "NCI-60 one-dose screen, 48 h (100 = growth as untreated, 0 = no growth, -100 = all killed)", "details": "10 µM unless noted", "values": [
      {"smiles": "COc1ccc(/C=C(\\C#N)n2nnc3cc(Cl)ccc32)cc1", "growth": "12.8%"},
      {"smiles": "COc1ccc(C(=O)/C=C/c2c(C(F)(F)F)nc3ccccn23)cc1OC", "growth": "79.4%"},
      {"smiles": "CCN(C)S(=O)(=O)Nc1cccc(Nc2ncnc3cc(NC(=O)CCl)ccc23)c1Cl", "growth": "6.77% (active)"},
      {"smiles": "Cc1c2cnccc2c(C)c2c1c1cc(C#N)ccc1n2C", "growth": "-18.6% (active)"},
      {"smiles": "CN(C)CC(C)(C)C(=O)/C=C/c1ccccc1", "growth": "-17.9% [25 µM] (active)"},
      {"smiles": "O=CN1N=C(c2cccc(Nc3ccnc4cc(Cl)ccc34)c2)CC1c1ccccc1", "note": "(stereo unspecified)", "growth": "38.3%"},
      {"smiles": "O=C(Nc1ccc(Oc2cccc(Cl)c2)c(Cl)c1)c1cnccn1", "growth": "64.1%"},
      {"smiles": "O=c1[nH]c(Cc2nc3ccccc3s2)nc2cc(Br)ccc12", "growth": "76.8%"},
      {"smiles": "C#CCNC(=O)[C@H](CC)[C@H]1CC[C@H](C)[C@H]([C@@H](C)[C@H](O)[C@H](C)C(=O)[C@H](CC)C2O[C@]3(C=CC(=O)[C@]4(CC[C@@](C)([C@H]5CC[C@](O)(CC)[C@H](C)O5)O4)O3)[C@H](C)C[C@@H]2C)O1", "note": "(stereo partly specified)", "growth": "57.7%"},
      {"smiles": "O=C(Nc1ccc(Oc2cccc(F)c2)c(Cl)c1)c1cccnc1", "growth": "56.9%"},
      {"smiles": "CS(=O)(=O)Nc1cc(-c2ccc3ncnc(Nc4ccc5c(cnn5Cc5ccc(F)cc5)c4)c3c2)cnc1Cl", "growth": "66.8%"},
      {"smiles": "COC1=CC(c2ccc[nH]2)=N/C1=C\\c1[nH]c(C)c(C)c1CCC(=O)OCc1ccccc1", "growth": "-2.19% (active)"},
      {"smiles": "CC(C)(C)CC(C)(C)NC(=O)Nc1ncccc1OCc1ccccc1", "growth": "91.6%"},
      {"smiles": "Nc1nc2ccccc2c2c1S(=O)(=O)c1ccc(Cl)cc1C2=O", "growth": "63.1%"},
      {"smiles": "CCOC(=O)C/C(=N\\Nc1cc(=O)[nH]c2ccc(Br)cc12)C(=O)OCC", "growth": "86.9%"},
      {"smiles": "COc1cc(-c2csc(NC(=O)c3ccc(N4CCOCC4)c(C(F)(F)F)c3)n2)cc(OC)c1OC", "growth": "41.6%"},
      {"smiles": "Oc1c(Br)cc(Br)c2ccc(Cn3cc(-c4ccc(C(F)(F)F)cc4)nn3)nc12", "growth": "85%"},
      {"smiles": "C#CCOc1ccc2ncnc(Nc3ccc(NC(=O)C=C)cc3)c2c1", "growth": "97.7%"},
      {"smiles": "CCn1cc(C(=O)O)c(=O)c2cc(F)c(N3CCN(CC(=O)Nc4ccc(S(=O)(=O)Nc5nccc(C)n5)cc4)C(C)C3)c(F)c21", "note": "(stereo unspecified)", "growth": "97.1%"},
      {"smiles": "O=C(Nc1cccc(-c2ccc(N3CCOCC3)nn2)c1)Nc1cccc(C(F)(F)F)c1", "growth": "61.8%"},
      {"smiles": "CSc1nc2ncc([N+](=O)[O-])c(=O)n2[nH]1", "growth": "97%"},
      {"smiles": "COc1cc2ncnc(Nc3ccc(S(=O)(=O)Nc4cc(C)on4)cc3)c2cc1OCCCN1CCN(c2ccc(F)cc2)CC1", "growth": "98.1%"},
      {"smiles": "O=S(=O)(NCCNc1nccc(-c2c(-c3ccc(F)c(O)c3)nc3occn23)n1)c1ccc(Cl)cc1", "growth": "102%"},
      {"smiles": "Nc1ncnc2c1N=C(c1ccc(Br)cc1)CC(c1cccc(Nc3ccnc4cc(C(F)(F)F)ccc34)c1)N2", "note": "(stereo unspecified)", "growth": "67.3%"},
      {"smiles": "Nc1ncc(-c2ccc3ncnc(Nc4cccc(Cl)c4)c3c2)cn1", "growth": "51.3%"},
      {"smiles": "O=C(Nc1ccccc1)Nc1ncnc2c1ncn2-c1ccc(Cl)cc1", "growth": "65%"}
    ]},
    {"test_system": "NCI-H322M lung", "assay": "NCI-60 one-dose screen, 48 h (100 = growth as untreated, 0 = no growth, -100 = all killed)", "details": "10 µM unless noted", "values": [
      {"smiles": "C[PH+](c1nc2ccccc2nc1[PH+](C)C(C)(C)C)C(C)(C)C.C[PH+](c1nc2ccccc2nc1[PH+](C)C(C)(C)C)C(C)(C)C.[Au+].[Cl-]", "note": "(stereo unspecified)", "growth": "-94% (active)"},
      {"smiles": "CN(C)CCNC(=O)c1cc2c3cc(Cl)ccc3[nH]c2c2ncccc12", "growth": "31.4%"},
      {"smiles": "CNC(=O)c1ccccc1Oc1nc(Nc2cc(OC)c(OC)c(OC)c2)ncc1Br", "growth": "58.5%"},
      {"smiles": "O=C(c1ccccc1)c1ccc(C2CCCCC2)cc1", "growth": "99.7%"},
      {"smiles": "CCCCCCCC[C@@H]1N[C@@H](C(=O)OC)Cc2c1[nH]c1ccccc21", "growth": "99.7%"},
      {"smiles": "Cc1cc(N2CCCCC2)cc(C)c1-c1csc(NC(=O)c2ccncc2)n1", "growth": "78.2%"},
      {"smiles": "Cc1nc2sc(C(=O)Nc3ccc(Br)cc3)c(N)c2cc1C(O)c1ccccc1", "note": "(stereo unspecified)", "growth": "90.4%"},
      {"smiles": "CCN(CC)CC(O)COc1c(Br)c(Br)c(Br)c2c1OC(C)(C)C2", "note": "(stereo unspecified)", "growth": "60.7%"},
      {"smiles": "Cc1cccc(CNc2c3ccccc3nc3ccccc23)c1", "growth": "40.3%"},
      {"smiles": "Fc1cc2c(cc1Cl)N(c1ncnc3ccc(-c4ccc5n[nH]nc5c4)cc13)CC2", "growth": "54.5%"},
      {"smiles": "CC/C(=C(/c1ccc(Cl)cc1)c1ccc(OCCN(C)C)cc1)c1ccc(Cl)cc1", "growth": "83.6%"},
      {"smiles": "Cn1cc(-c2nonc2-c2cn(C)c3ccccc23)c2ccccc21", "growth": "47%"},
      {"smiles": "COC12C=C/C(=C(/C(=O)OCc3ccncc3)C(=O)CCCCCCCCC3(OC)C=C/C(=C(/C(=O)OCc4ccncc4)C(=O)CCCCCCCC1)O3)O2", "growth": "-63.2% (active)"},
      {"smiles": "COc1cc2ncnc(Nc3ccc(F)c(Cl)c3)c2cc1OCC(=O)N1CCN(c2ccccc2)CC1", "growth": "34%"},
      {"smiles": "COc1ccc(/C=C(\\C#N)n2nnc3cc(Cl)ccc32)cc1", "growth": "6.1% (active)"},
      {"smiles": "COc1ccc(C(=O)/C=C/c2c(C(F)(F)F)nc3ccccn23)cc1OC", "growth": "24%"},
      {"smiles": "CCN(C)S(=O)(=O)Nc1cccc(Nc2ncnc3cc(NC(=O)CCl)ccc23)c1Cl", "growth": "73.9%"},
      {"smiles": "Cc1c2cnccc2c(C)c2c1c1cc(C#N)ccc1n2C", "growth": "-16% (active)"},
      {"smiles": "CN(C)CC(C)(C)C(=O)/C=C/c1ccccc1", "growth": "-16.3% [25 µM] (active)"},
      {"smiles": "O=CN1N=C(c2cccc(Nc3ccnc4cc(Cl)ccc34)c2)CC1c1ccccc1", "note": "(stereo unspecified)", "growth": "71.8%"},
      {"smiles": "O=C(Nc1ccc(Oc2cccc(Cl)c2)c(Cl)c1)c1cnccn1", "growth": "47.9%"},
      {"smiles": "O=c1[nH]c(Cc2nc3ccccc3s2)nc2cc(Br)ccc12", "growth": "88.8%"},
      {"smiles": "C#CCNC(=O)[C@H](CC)[C@H]1CC[C@H](C)[C@H]([C@@H](C)[C@H](O)[C@H](C)C(=O)[C@H](CC)C2O[C@]3(C=CC(=O)[C@]4(CC[C@@](C)([C@H]5CC[C@](O)(CC)[C@H](C)O5)O4)O3)[C@H](C)C[C@@H]2C)O1", "note": "(stereo partly specified)", "growth": "53.8%"},
      {"smiles": "O=C(Nc1ccc(Oc2cccc(F)c2)c(Cl)c1)c1cccnc1", "growth": "50.8%"},
      {"smiles": "CS(=O)(=O)Nc1cc(-c2ccc3ncnc(Nc4ccc5c(cnn5Cc5ccc(F)cc5)c4)c3c2)cnc1Cl", "growth": "60.7%"},
      {"smiles": "COC1=CC(c2ccc[nH]2)=N/C1=C\\c1[nH]c(C)c(C)c1CCC(=O)OCc1ccccc1", "growth": "54.5%"},
      {"smiles": "CC(C)(C)CC(C)(C)NC(=O)Nc1ncccc1OCc1ccccc1", "growth": "86.3%"},
      {"smiles": "Nc1nc2ccccc2c2c1S(=O)(=O)c1ccc(Cl)cc1C2=O", "growth": "63%"},
      {"smiles": "CCOC(=O)C/C(=N\\Nc1cc(=O)[nH]c2ccc(Br)cc12)C(=O)OCC", "growth": "92.9%"},
      {"smiles": "COc1cc(-c2csc(NC(=O)c3ccc(N4CCOCC4)c(C(F)(F)F)c3)n2)cc(OC)c1OC", "growth": "70.3%"},
      {"smiles": "Oc1c(Br)cc(Br)c2ccc(Cn3cc(-c4ccc(C(F)(F)F)cc4)nn3)nc12", "growth": "103%"},
      {"smiles": "C#CCOc1ccc2ncnc(Nc3ccc(NC(=O)C=C)cc3)c2c1", "growth": "69.5%"},
      {"smiles": "CCn1cc(C(=O)O)c(=O)c2cc(F)c(N3CCN(CC(=O)Nc4ccc(S(=O)(=O)Nc5nccc(C)n5)cc4)C(C)C3)c(F)c21", "note": "(stereo unspecified)", "growth": "104%"},
      {"smiles": "O=C(Nc1cccc(-c2ccc(N3CCOCC3)nn2)c1)Nc1cccc(C(F)(F)F)c1", "growth": "89.6%"},
      {"smiles": "CSc1nc2ncc([N+](=O)[O-])c(=O)n2[nH]1", "growth": "110%"},
      {"smiles": "COc1cc2ncnc(Nc3ccc(S(=O)(=O)Nc4cc(C)on4)cc3)c2cc1OCCCN1CCN(c2ccc(F)cc2)CC1", "growth": "99.6%"},
      {"smiles": "O=S(=O)(NCCNc1nccc(-c2c(-c3ccc(F)c(O)c3)nc3occn23)n1)c1ccc(Cl)cc1", "growth": "97.1%"},
      {"smiles": "Nc1ncnc2c1N=C(c1ccc(Br)cc1)CC(c1cccc(Nc3ccnc4cc(C(F)(F)F)ccc34)c1)N2", "note": "(stereo unspecified)", "growth": "95.6%"},
      {"smiles": "Nc1ncc(-c2ccc3ncnc(Nc4cccc(Cl)c4)c3c2)cn1", "growth": "4.75% (active)"},
      {"smiles": "O=C(Nc1ccccc1)Nc1ncnc2c1ncn2-c1ccc(Cl)cc1", "growth": "79.3%"}
    ]}
  ]
}
